In assay [1] the target is Lysosomal acid glucosylceramidase (Homo sapiens) (UniProt P04062). Nature of the assay: Glucocerebrosidase-p2 (AID 348; in the data active = potency below about 10 µM; also: potency is read from the fitted curve at half-maximal effect). The conditions noted are these: purified GBA, blue fluorogenic substrate, 40 min. The gist of the method:
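Normal human glucocerebrosidase (0.2 nM) with blue fluorogenic substrate (80 uM final) in citrate/phosphate pH 5.9 with 10mM sodium taurocholate, 0.01% tween-20; 40 min RT, NaOH/glycine stop; fluorescence Ex 365/Em 440; AC50 from a titration from 0.6 nM upwards.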

A short description of assay [2]: AP1 Signaling Pathway (AID 357; active = well fitted curve in either direction with a large enough effect, not every such curve was filed as active; also: % is scaled to controls: 0 for no effect and ±100 for the full control effect). Particulars: ME-180 AP-1-bla reporter, EGF-induced, beta-lactamase ratio, 5 h. The essentials: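 Cells are seeded overnight, exposed to compound titrations and an EC50 level of EGF for 5 hours at 37 °C, then loaded with CCF4 dye for 2.5 hours. Beta-lactamase activity under the AP-1 element is read as a blue/green ratio.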
Assay [3] is described as follows: NFAT Signaling Pathway (AID 444; active = well fitted curve in either direction with a large enough effect, not every such curve was filed as active;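 also: carbachol stimulus at about its EC50 of 1 µM final; % is scaled to controls: 0 for no effect and ±100 for the full control effect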). The conditions noted are these: Jurkat NFAT-bla M1, carbachol, beta-lactamase ratio, 5 h. The gist of the method:
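Read-out: CCF4 FRET ratio (460 nm/530 nm) after 1 h RT dye loading, used for %activity and AC50 from titration series. Cells: Jurkat NFAT-β-lactamase/M1 line, treated with compound plus 1 uM carbachol for 5 h, 37 °C.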

The nature of assay [4]: Stat Signaling Pathway (AID 446; active = well fitted curve in either direction with a large enough effect, not every such curve was filed as active;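 also: ME-180 cervical cancer cells given 40 pM IL-6 alongside compound; SIE-controlled beta-lactamase reporter measured as 460/530 nm FRET emission ratio; % is scaled to controls: 0 for no effect and ±100 for the full control effect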). The conditions noted are these: ME-180 (cervical carcinoma) SIE beta-lactamase reporter, IL-6 stimulated, 5 h. The gist of the method:
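Overnight-plated ME-180 cells bearing a STAT Inducible Element beta-lactamase reporter; 5 h co-exposure to compound and 40 pM IL-6; values normalized to 300 pM IL-6 and 125 nM JAK inhibitor controls.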

The target in assay [5] is Glucocorticoid receptor (Homo sapiens) (UniProt P04150). Kind of assay: GR-GFP Redistribution (AID 450;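 active = compounds whose dose series gives a full or clear partial fitted curve of increased nuclear translocation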; also: potency is read from the fitted curve at half-maximal effect). The conditions noted are these: U2OS GR-GFP nuclear translocation, laser cytometry, 2 h.
Assay [6] has the same target. Nature of the assay: GR-EFC Redistribution (AID 451; calls by dose curve; also: potency is read from the fitted curve at half-maximal effect). The conditions noted are these: CHO-K1 GR-EFC translocation, beta-gal luminescence, 2 h. The essentials:
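Translocation of GR-ED fusion to nuclear EA restores b-gal, read by luminescence after 1 h room-temperature detection. Engineered CHO-K1 biosensor cells, 1,000/well, exposed 2 h at 37 C to titrations up to 46 uM final.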

Assay [7] addresses Mitogen-activated protein kinase 10 (Mus musculus) (UniProt Q61831). Nature of the assay: JNK3 AlphaScreen Assay (AID 530; active = well fitted curve in either direction with a large enough effect, not every such curve was filed as active;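 also: kinase came from lysate of stimulated human HepG2 cells; signal reports phosphorylation of biotinylated GST-cJun 1-79 at Ser73 with 10 µM ATP; % is scaled to controls: 0 for no effect and ±100 for the full control effect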). The gist of the method:
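qHTS titrations with 15 min compound pre-incubation before adding ATP (10 uM final). Read-out: AlphaScreen of Ser73-phosphorylated biotin-GST-cJun using HepG2 lysate JNK3 activated by IL-1β and TNFα.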

Assay [8] concerns the target 3',5'-cyclic-AMP phosphodiesterase 4B (Homo sapiens) (UniProt Q07343). Kind of assay: qHTS Assay for Inhibitors of PDE-IV (AID 607; active = well fitted activation curve with a large enough effect in the main read-out, with a control signal flat, not every such curve was filed as active; also: % of control where 0% means no effect). The essentials: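 Live HEK293 cells with a modified cyclic nucleotide-gated (CNG) channel report intracellular cAMP via membrane-potential dye fluorescence (ex 535/em 590 nm). Endogenous PDE-IV was targeted. Compounds were tested at up to 22.9 uM final; RO 20-1724 100 uM served as control.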
A general note: In qHTS, concentration-response curves come from the screen itself.

Assay [9] concerns the target Guanine nucleotide-binding protein G(i) subunit alpha-1 (Homo sapiens) (UniProt P63096). Nature of the assay: qHTS Assay for Inhibitors of RGS12 GoLoco Motif Activity (Green Fluorophore) (AID 879).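 Also: 0% = labeled peptide with Gαi1 and full inhibition = labeled peptide alone without protein; negative values mean loss of peptide binding seen as reduced polarization.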 The gist of the method: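 A drop in FITC polarization marked displacement of the FITC-tagged RGS12 GoLoco peptide (10 nM) from Gαi1 (50 nM). Compounds were incubated 10 min at room temperature in Tris pH 7.5 buffer containing 150 mM NaCl, 0.1 mM GDP and 0.05% NP40; unlabeled peptide titration served as control.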

Assay [10] can be described thus: qHTS Assay for Identification of Small Molecule Agonists for Thrombopoietin (TPO) Signaling Pathway (AID 917). Also: % is scaled to controls: 0 for no effect and ±100 for the full control effect. The gist of the method:
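First, Ba/F3 cells with human TPO receptor were held overnight without IL-3. Next, compounds and TPO (26 pM final) were added. After 24 hrs at 37 C, luciferase detection reagent was added and luminescence measured following 10 min at room temperature.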

Assay [11] deals with Pyruvate kinase (Leishmania mexicana) (UniProt Q27686). Nature of the assay: qHTS Validation Assay for Inhibitors of Leishmania Mexicana Pyruvate Kinase (AID 945).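 Also: 0% = DMSO only neutral control wells.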 The gist of the method:
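An endpoint luciferase assay: 0.2 nM LmPYK E451W turns over 0.5 mM PEP with 0.1 mM ADP for 1 h at room temperature, pH 7.2, before PKLight addition. Values are normalized to DMSO-only wells.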

Assay [12] addresses Pyruvate kinase PKM (Homo sapiens) (UniProt P14618). Kind of assay: qHTS Assay for Activators of Human Muscle Pyruvate Kinase (AID 954; active = well fitted curve in the direction sought with a large enough effect, not every such curve was filed as active;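 also: 0% = uninhibited enzyme and -100% = no enzyme or full thiadiazolimine inhibition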). The gist of the method:
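Screening used highly purified human pyruvate kinase M2 under submaximal activity, with PEP at its Km and ADP below Km. After an hour at room temperature, ATP was read by luciferase luminescence.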

The target of assay [13] is Alpha-galactosidase A (Homo sapiens) (UniProt P06280). Nature of the assay: Counterscreen for Glucocerebrosidase Inhibitors: qHTS Assay for Human alpha-Galactosidase at pH 4.5 (AID 992). Also: 0% is about no effect. The gist of the method:
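Each compound is preincubated briefly with 2 nM enzyme before substrate addition (80 uM); plates then sit 20 min at ambient temperature, are quenched with 1M NaOH/1M glycine, and read fluorometrically.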
(In general: A counterscreen serves to expose hits that act by an unwanted route or on another target.)

Assay [14] has as its target alpha-glucosidase (Oryza sativa, rice) (UniProt Q653V4). Nature of the assay: Counterscreen for Glucocerebrosidase Inhibitors: qHTS Assay for Rice alpha-Glucosidase at pH 5.0 (AID 997).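 Also: 0% = full activity with enzyme and -100% = basal without enzyme.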 The essentials:
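Endpoint fluorogenic assay at pH 5.0: compounds (0.7 nM to 77 uM) titrated against 4 nM rice enzyme and 400 uM 4-MU-alpha-glucoside for 20 min at room temperature; NaOH/glycine stop, read ex 365/em 440 nm, Hill-fitted AC50.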

The nature of assay [15]: qHTS Assay for Lipid Storage Modulators (AID 1519; calls by dose curve). Particulars: Drosophila S3 cells, BODIPY lipid droplet/cell ratio, laser cytometry, cells loaded with oleic acid. The gist of the method: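 Cells seeded at 5,000 per well were treated with compounds over a concentration series and loaded with oleic acid (400 uM, as added). Lipid droplet fluorescence (488 nm excitation, 500-530 nm channel) was read by laser-scanning cytometry and normalized to 20 uM Triacsin C.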

The target of assay [16] is Ubiquitin carboxyl-terminal hydrolase 1 (Homo sapiens) (UniProt O94782). Kind of assay: Inhibitors of USP1/UAF1: Pilot qHTS (AID 504865).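 Also: rhodamine fluorescence freed from ubiquitin-rhodamine substrate followed over time; top concentration of the series differs between compounds; % is scaled to controls: 0 for no effect and ±100 for the full control effect; nearly all actives have a fitted effect of over 35% in size.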 The gist of the method: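 USP1/UAF1 complex (1nM) preincubated with compound 15 min at room temperature, then Ub-Rho substrate (150nM final) added. Fluorescence read kinetically at 480/540 nm, 6 reads every 60 seconds. Buffer: 50mM HEPES pH 7.8, 0.5mM EDTA, 0.1 mg/ml BSA, 1mM TCEP, 0.01% Tween-20.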

Assay [17] has as its target DNA dC->dU-editing enzyme APOBEC-3G (Homo sapiens) (UniProt Q9HC16). Kind of assay: qHTS for inhibitors of Vif-A3G interactions: Validation (AID 588379). Also: 0% is about no effect. The gist of the method:
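Yellow fluorescence (Ex 488, Em 500-530) of Vif-coexpressing HeLa A3G-eYFP cells, scanned by Acumen cytometer, reports blocked A3G degradation. Cells plated at 700/well overnight at 37 deg C before compound addition, then a further overnight compound incubation at 37 deg C.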

Assay [18] has as its system Zika virus NS2B-NS3 protease. Kind of assay: Primary screen GU AMC qHTS for Zika virus inhibitors (AID 1347154).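 Also: 0% = no-inhibitor control and -100% = no-enzyme control; nearly all actives have a fitted effect of over 70% in size.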 The gist of the method:
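Fluorogenic AMC-substrate cleavage by noncovalent NS2B-NS3 protease complex (25 nM, pH 8.0 Tris buffer with Tween 20) followed for 15 minutes at room temperature (~20% conversion). Percent inhibition from ex340/em450 signal change, fitted by 4-parameter Hill equation.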

Assay [19] is described as follows: Confirmatory qHTS for small molecule stabilizers of the endoplasmic reticulum resident proteome: Secreted ER Calcium Modulated Protein (SERCaMP) assay (AID 1508628). Also: potency is read from the fitted curve at half-maximal effect; nearly all actives have a fitted effect of over 40% in size. The essentials:
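Reporter secretion upon ER calcium depletion (100 nM thapsigargin, 4 h, 37C) is measured as medium luminescence with coelenterazine, after 16 h compound pretreatment of SH-SY5Y-GLuc-SERCaMP cells; primary at three concentrations up to 38.3 uM, follow-up at 11 (up to 76.6 uM).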

Assay [20] addresses Cytochrome P450 1A2 (Homo sapiens) (UniProt P05177). Nature of the assay: p450-cyp1a2 (AID 410; calls by dose curve;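 also: -100% = full effect of reference inhibitor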). The gist of the method: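 Luminescent demethylation readout: Luciferin-ME (100uM, equal to Km) turned over by 20nM CYP1A2 for 60 min at room temperature after NADPH regeneration addition, following 10 min compound preincubation. Normalization used 57 uM furafylline as full inhibition.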

Assay [21] addresses Cytochrome P450 3A4 (Homo sapiens) (UniProt P08684). Nature of the assay: qHTS Assay for Activators of Cytochrome P450 3A4 (AID 885). Also: nearly all actives have a fitted effect of over 65% in size. The essentials:
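Using 20nM recombinant human CYP3A4 in potassium phosphate (200mM), substrate Luciferin-PPXE at 25uM, luminescent luciferin detection followed a 60-min RT NADPH reaction; data scaled to 57 uM ketoconazole.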

Assay [22] can be described thus: Counterscreen qHTS for small molecule stabilizers of the endoplasmic reticulum resident proteome: GLuc-NoTag assay (AID 1508627).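 Also: 0% = thapsigargin alone and -100% = DMSO vehicle control.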 The gist of the method:
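Counterscreen line: SH-SY5Y-GLuc-NoTag cells, treated with compound 19 hr before a 4 hr, 100 nM thapsigargin calcium depletion. Secreted Gaussia luciferase in the medium was measured by luminescence after coelenterazine was added (0.07x final), with cells unlysed.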

Assay [23] can be described thus: Cell Viability qHTS for small molecule stabilizers of the endoplasmic reticulum resident proteome (AID 1508629). The conditions noted are these: cell viability counter-screen, 100 nM thapsigargin for final 4 h.

The structures appear in SMILES notation. “And” between values parts separate entries of the source, which are not always exact repeats. Equal values may be shown once. Inconclusive results are not listed. The source made the active and inactive calls. Unless noted, calls follow the shape of the dose curve; as a rule, active = well fitted curve in the direction sought with a large enough effect; inconclusive = small, poorly fitted or top-dose-only effect, or another doubt; inactive = no such curve, though single readings can be large; an effect the other way counts as inactive or inconclusive.

This note sets out measurements from PubChem BioAssay (NCATS).

Glucocorticoid receptor (Homo sapiens), sequence (P04150 whole entry, looked up): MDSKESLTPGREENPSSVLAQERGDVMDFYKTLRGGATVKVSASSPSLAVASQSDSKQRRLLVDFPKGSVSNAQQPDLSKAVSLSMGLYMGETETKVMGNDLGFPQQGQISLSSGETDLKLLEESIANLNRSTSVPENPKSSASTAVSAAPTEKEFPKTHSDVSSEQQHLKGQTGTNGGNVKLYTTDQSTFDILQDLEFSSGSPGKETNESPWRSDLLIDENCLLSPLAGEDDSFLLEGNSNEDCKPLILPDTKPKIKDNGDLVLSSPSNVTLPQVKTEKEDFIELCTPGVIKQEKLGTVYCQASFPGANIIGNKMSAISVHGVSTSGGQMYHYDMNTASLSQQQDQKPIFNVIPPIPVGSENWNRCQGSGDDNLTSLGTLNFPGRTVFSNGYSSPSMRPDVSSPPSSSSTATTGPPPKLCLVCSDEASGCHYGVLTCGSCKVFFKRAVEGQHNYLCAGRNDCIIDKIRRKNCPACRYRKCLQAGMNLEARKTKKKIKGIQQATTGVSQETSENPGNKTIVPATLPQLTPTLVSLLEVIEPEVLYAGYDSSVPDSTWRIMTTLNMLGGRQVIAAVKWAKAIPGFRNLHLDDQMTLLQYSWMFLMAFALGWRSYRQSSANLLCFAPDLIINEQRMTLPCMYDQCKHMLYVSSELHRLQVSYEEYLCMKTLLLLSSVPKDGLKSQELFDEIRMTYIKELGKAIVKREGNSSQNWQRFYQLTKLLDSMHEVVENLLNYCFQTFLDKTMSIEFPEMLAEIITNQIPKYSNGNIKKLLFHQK
3',5'-cyclic-AMP phosphodiesterase 4B (Homo sapiens), sequence (Q07343 whole entry, looked up): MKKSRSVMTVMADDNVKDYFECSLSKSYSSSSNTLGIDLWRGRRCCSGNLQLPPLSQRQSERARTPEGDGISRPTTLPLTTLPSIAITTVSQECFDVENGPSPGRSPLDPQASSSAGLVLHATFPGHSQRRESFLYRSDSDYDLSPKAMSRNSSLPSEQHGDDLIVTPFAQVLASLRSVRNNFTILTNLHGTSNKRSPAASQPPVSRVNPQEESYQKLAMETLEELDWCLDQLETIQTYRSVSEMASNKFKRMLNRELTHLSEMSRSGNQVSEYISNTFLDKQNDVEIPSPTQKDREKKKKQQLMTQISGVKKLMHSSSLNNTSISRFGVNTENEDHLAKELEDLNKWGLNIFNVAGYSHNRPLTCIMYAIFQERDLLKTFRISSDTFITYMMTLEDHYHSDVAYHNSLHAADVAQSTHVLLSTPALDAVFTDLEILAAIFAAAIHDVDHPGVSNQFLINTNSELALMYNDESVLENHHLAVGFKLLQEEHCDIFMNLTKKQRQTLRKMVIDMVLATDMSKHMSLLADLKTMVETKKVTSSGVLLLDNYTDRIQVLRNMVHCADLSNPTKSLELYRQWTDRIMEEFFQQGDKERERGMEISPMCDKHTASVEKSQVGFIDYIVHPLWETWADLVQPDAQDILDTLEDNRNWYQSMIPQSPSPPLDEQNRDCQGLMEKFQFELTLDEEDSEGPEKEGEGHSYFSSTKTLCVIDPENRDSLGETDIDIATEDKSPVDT
Ubiquitin carboxyl-terminal hydrolase 1 (Homo sapiens), sequence (O94782 whole entry, looked up): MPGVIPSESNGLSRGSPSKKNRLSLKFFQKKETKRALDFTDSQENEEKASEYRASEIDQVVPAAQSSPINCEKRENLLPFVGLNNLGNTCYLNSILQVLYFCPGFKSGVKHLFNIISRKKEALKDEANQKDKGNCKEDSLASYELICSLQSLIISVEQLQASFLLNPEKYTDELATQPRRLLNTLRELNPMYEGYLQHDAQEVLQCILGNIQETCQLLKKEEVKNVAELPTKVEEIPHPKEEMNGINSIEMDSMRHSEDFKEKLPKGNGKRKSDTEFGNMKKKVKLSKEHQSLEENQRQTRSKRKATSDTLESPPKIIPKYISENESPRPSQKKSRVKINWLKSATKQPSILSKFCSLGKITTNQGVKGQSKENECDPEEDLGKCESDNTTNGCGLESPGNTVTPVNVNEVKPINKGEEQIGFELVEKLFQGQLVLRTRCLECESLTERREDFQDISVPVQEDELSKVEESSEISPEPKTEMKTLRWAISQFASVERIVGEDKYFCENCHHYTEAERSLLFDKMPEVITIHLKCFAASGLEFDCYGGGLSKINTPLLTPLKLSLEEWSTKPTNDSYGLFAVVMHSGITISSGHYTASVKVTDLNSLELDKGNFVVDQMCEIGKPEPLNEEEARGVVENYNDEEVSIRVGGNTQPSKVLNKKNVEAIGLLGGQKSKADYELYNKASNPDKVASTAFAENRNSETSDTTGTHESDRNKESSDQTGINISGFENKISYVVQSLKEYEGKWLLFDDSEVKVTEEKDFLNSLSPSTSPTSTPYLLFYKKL
Pyruvate kinase PKM (Homo sapiens), sequence (P14618 whole entry, looked up): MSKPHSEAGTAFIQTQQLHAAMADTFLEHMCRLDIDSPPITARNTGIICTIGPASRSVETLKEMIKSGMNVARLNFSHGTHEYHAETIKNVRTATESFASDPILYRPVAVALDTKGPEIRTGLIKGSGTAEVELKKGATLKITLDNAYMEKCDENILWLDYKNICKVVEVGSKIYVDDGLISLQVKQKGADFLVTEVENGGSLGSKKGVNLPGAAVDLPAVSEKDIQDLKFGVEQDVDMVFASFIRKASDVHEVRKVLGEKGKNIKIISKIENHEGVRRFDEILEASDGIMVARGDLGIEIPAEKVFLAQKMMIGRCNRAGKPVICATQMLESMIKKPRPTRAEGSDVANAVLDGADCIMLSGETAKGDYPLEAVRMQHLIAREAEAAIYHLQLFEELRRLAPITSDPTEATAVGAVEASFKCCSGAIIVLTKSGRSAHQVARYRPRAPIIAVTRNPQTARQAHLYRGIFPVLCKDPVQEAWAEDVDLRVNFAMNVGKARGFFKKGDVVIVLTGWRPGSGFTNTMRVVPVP
Guanine nucleotide-binding protein G(i) subunit alpha-1 (Homo sapiens), sequence (P63096 whole entry, looked up): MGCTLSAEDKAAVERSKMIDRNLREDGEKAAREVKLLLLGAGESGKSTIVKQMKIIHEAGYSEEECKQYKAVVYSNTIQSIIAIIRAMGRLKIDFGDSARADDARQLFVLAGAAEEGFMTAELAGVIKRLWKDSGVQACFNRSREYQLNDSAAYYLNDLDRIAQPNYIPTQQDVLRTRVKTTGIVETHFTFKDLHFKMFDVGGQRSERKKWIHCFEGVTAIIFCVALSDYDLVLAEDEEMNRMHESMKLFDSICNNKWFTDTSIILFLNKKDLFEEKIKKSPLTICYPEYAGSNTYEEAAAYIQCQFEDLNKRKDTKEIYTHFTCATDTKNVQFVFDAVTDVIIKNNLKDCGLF
Pyruvate kinase (Leishmania mexicana), sequence (Q27686 2-499 E452W): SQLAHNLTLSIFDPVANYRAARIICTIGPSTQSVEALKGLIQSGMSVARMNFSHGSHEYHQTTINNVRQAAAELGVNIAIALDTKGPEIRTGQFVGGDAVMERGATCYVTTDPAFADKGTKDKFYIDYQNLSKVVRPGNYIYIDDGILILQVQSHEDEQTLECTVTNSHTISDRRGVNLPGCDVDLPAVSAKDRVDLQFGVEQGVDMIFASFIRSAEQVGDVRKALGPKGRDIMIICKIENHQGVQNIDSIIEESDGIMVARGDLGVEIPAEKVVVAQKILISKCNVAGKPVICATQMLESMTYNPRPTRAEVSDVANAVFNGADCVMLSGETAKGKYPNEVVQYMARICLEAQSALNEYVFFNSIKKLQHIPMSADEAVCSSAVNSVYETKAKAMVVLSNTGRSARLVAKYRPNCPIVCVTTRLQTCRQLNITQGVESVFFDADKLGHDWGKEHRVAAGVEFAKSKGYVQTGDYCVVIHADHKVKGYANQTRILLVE
Cytochrome P450 3A4 (Homo sapiens), sequence (P08684 whole entry, looked up): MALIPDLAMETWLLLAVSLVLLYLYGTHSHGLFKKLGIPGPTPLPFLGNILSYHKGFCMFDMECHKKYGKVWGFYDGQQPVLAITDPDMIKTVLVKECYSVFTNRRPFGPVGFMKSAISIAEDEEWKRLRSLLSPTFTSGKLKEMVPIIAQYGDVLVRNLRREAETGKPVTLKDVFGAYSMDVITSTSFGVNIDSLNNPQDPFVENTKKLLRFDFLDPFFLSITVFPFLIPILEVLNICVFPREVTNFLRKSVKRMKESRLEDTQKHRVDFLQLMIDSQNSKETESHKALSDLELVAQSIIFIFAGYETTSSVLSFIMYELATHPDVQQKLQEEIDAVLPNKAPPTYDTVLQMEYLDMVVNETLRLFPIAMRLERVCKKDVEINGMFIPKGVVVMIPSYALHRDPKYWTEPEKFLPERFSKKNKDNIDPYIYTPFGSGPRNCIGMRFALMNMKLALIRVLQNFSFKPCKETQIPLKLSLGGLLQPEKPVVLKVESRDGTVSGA
DNA dC->dU-editing enzyme APOBEC-3G (Homo sapiens), sequence (Q9HC16 whole entry, looked up): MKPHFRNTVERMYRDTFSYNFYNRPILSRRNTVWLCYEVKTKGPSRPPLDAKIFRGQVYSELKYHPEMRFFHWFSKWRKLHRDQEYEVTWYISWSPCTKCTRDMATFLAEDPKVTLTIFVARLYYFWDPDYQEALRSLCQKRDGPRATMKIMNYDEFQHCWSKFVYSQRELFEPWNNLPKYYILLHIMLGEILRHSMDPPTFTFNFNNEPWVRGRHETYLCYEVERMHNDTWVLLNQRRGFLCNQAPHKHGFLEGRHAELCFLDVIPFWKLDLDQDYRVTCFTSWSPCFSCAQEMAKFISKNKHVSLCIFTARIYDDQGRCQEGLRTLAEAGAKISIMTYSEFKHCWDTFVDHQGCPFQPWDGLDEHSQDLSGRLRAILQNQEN
Alpha-galactosidase A (Homo sapiens), sequence (P06280 whole entry, looked up): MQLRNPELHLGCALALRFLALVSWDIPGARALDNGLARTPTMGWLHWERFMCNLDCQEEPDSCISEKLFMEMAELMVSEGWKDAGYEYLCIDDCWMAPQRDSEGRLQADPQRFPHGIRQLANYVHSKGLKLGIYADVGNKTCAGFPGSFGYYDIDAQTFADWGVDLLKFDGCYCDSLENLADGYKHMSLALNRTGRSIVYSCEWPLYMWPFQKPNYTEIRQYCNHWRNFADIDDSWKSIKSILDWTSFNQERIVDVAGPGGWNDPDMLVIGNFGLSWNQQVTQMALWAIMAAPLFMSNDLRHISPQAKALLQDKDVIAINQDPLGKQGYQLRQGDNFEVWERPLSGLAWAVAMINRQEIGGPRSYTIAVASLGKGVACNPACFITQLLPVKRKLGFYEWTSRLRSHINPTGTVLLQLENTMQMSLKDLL

With `CN(C)C/C=C(\c1ccc(Br)cc1)c1cccnc1`, the Potency was > 11.4 µM (inactive) in [1]; > 46 µM (inactive) and > 20.6 µM (inactive) in [5]; > 46 µM (inactive) and > 20.6 µM (inactive) and > 9.22 µM (inactive) in assay [6]; 44.7 µM (active) in assay [19]. In addition, the activity change, negative = inhibition in assay [2] (at 7.69 µM (top of the series)) was 5.82% (inactive); in assay [2] (at 17.2 µM (top of the series)), 4.78% (inactive); in assay [2] (at 38 µM (top of the series)), 14.9% (inactive); in assay [3] (at 7.69 µM (top of the series)) it was -7.27% (inactive); in assay [3] (at 17.2 µM (top of the series)) it was -12.7% (inactive); in [15] (at 25.7 µM (top of the series)), -2.94% (inactive). The activity, negative = inhibition was 3.29% (inactive) in assay [4] (at 7.69 µM (top of the series)), 7.82% (inactive) in assay [4] (at 17.2 µM (top of the series)) and -15.8% (inactive) in [4] (at 38 µM (top of the series)). For the same compound, the Potency result in [7], in assay [8], in [10], in assay [11], in assay [16] and in assay [17] was “inactive” throughout. The Potency result in assay [18] was “inactive”. Further, the call in assay [9], in assay [12], in assay [13] and in assay [14] was inactive. For the same compound, the max response in [15] (measured here: cell count channel max response) was -7.55%; in [15] (measured here: lipid channel max response), -11.6%.

With `CC(C)C[C@H]1C(=O)N2CCC[C@@H]2[C@]2(O)O[C@](NC(=O)[C@@H]3C=C4c5cccc6[nH]c(Br)c(c56)C[C@H]4N(C)C3)(C(C)C)C(=O)N12`, the Potency entry in [20], in assay [7], in assay [8], in assay [21], in assay [18] and in assay [22] was “inactive” each time. Further, the Potency in assay [5] is > 46 µM (inactive); in assay [19], 10 µM (active). Moreover, the max response in assay [23] was -14.6% (inactive).
